Screening data as filed in PubChem BioAssay.
Hits are enriched below; roughly 21% of the tested compounds scored in any of these assays.
Shiga inhibitor – blocks Shiga toxin action in Vero cells; Vero cells, Shiga toxin protein synthesis inhibition reporter; inhibition, % at 38.7 µM; 290,000 compounds, 9.2% hits; AID 2315; in the data active = inhibition mostly above about 28%, no sharp cut-off; inactive = mostly below about 43%; note: 0% is about no effect
Pf growth 96h – inhibits malaria parasite growth, 96 h; P. falciparum luciferase reporter growth, 96 h; Potency, µM (series often up to 28.7 µM), without a hit: at the top dose activity change, negative = inhibition, usual class: inhibitors; 320,000 compounds, 6.9% hits; AID 504834; note: potency is the fitted concentration of half-maximal effect; % is set by controls: 0 for no effect and ±100 for the full control effect
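P. falciparum expressing integrated firefly luciferase grown in erythrocytes (2% hematocrit, 0.05% parasitemia final) with compounds for 96 hours at 37 C, 5% CO2. Growth inhibition read as loss of luminescence after adding luciferase detection reagent.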
NS1 inh – blocks influenza NS1 protein function; Potency, µM (titrated, usually from 46.1 µM), without a hit: at the top dose activity, positive = more growth; 270,000 compounds, 0.4% hits; AID 2326; calls by dose curve; note: potency is the fitted concentration of half-maximal effect; actives are rising curves; nearly all actives have a fitted effect of over 50% in size
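OD600 was taken as the measure of yeast growth restored by compound in an NS1-expressing S. cerevisiae strain. Cells had been washed out of glucose medium and diluted 1:100 into galactose -URA medium, pH 6.0.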
Cycloheximide cs – affects cycloheximide protein synthesis inhibition readout, counter-screen; AID 2314; max response, %; cell reporter, cycloheximide protein synthesis inhibition counterscreen; 300,000 compounds, 12% hits; in the data active = max response mostly above about 13%, no sharp cut-off; inactive = mostly below about 14%; note: read at 38.3 µM for the half of the compounds with a filed dose; 0% is about no effect
Pf growth 48h – inhibits P. falciparum growth in the first generation, 48 h | P. falciparum luciferase growth in erythrocytes, 48 h | Potency, µM (series often up to 28.7 µM), inactives show top-dose activity change, negative = inhibition, most hits filed as inhibitors | 310,000 compounds, 5.9% hits; note: potency is the fitted concentration of half-maximal effect; % is set by controls: 0 for no effect and ±100 for the full control effect
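Here the parasites carry a stable luciferase gene and grow inside erythrocytes in Albumax-based RPMI medium with compound for one erythrocytic cycle. Activity is scored as loss of luminescent signal.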
Starred values were filed as active, the others as inactive; i = inactive; u = inconclusive; x = no result shown. Unless noted, calls come from the whole dose curve; as a rule, active = well fitted inhibition curve with a large enough effect; inconclusive = small, poorly fitted or top-dose-only effect, or another doubt; inactive = no such curve, though single readings can be large or run the other way.

SMILES | Shiga inhibitor | Pf growth 96h | NS1 inh | Cycloheximide cs | Pf growth 48h
Cc1cc(N2CCC(C(N)=O)CC2)nc(-c2ccccc2)n1 | -5 | 0.74µM* | 5% | -6 | x
CCc1ccc(OCC(=O)O/N=C(\N)c2cccnc2)cc1 | 44* | 26% | -2% | 32* | 20%
O=C(NNC(=O)c1cccc(Br)c1)Nc1ccc(Cl)cc1 | -9 | -4% | 7% | -4 | 7%
COc1ccc(CNC(=O)C(=O)NCC(c2ccco2)N2CCOCC2)cc1 (configuration not stated) | 3 | 7.4µM* | -3% | 8 | 11%
CCOc1cc(/C=C(\C#N)C(N)=O)cc(CSc2ccccc2)c1O | 19 | x | x | -1 | x
CCOC(=O)C1=C(CNCc2ccc(C)cc2)NC(=O)NC1c1cc(C)ccc1C (configuration not stated) | -9 | 3.3µM* | 14% | -2 | x
O=C(NCCCN1CCOCC1)c1cc(-c2ccccc2)on1 | 137* | x | -14% | 13* | 59%
CCCc1nn(C)c(C(=O)Nc2cccc(C)c2)c1Cl | 55* | 185% | -12% | 58* | 114%
O=C(CN(C(=O)CNS(=O)(=O)c1ccccc1)C1CCCC1)NCc1ccco1 | -8 | u | -5% | -3 | x
CC(=O)Nc1ccc(N2CCOCC2)c(Cl)c1 | 76 | 4% | 1% | -1 | 4%
COc1cc2c3cc1Oc1c(O)c(OC)cc4c1[C@@H](Cc1ccc(cc1)Oc1cc(ccc1O)C[C@H]3N(C)CC2)N(C)CC4 | x | x | -5% | x | x
c1ccc(CNc2cnccn2)cc1 | -7 | -5% | 4% | 4 | 25%
Cc1cc(=O)[nH]c(N/N=C/c2ccccn2)n1 | -34 | u | 6% | 14* | 2.9µM*
CC(C)=C1SC(N2CCN(Cc3ccccc3)CC2)=NC1=O | 73 | -2% | 5% | 23* | u
CN(CCC1CCOCC1)C(=O)C1CCC(=O)N(CCc2cccc(F)c2)C1 (configuration not stated) | -12 | 15µM* | -1% | 10 | -6%
O=C(CNc1cccc(F)c1)N1CCc2ccccc2C1 | 126* | 115% | -34% | 62* | x
CN(C)CCCO[C@@H]1[C@H]2OC(C)(C)O[C@H]2O[C@@H]1[C@H](O)CO | x | u | x | x | 2%
CCN1/C(=C\C=C2\C(=O)N(C)C(=S)N2C)Sc2ccccc21 | 63* | u | x | 28* | 17%
O=C(Nc1cn(-c2ccccc2)nc1-c1cccs1)c1ccco1 | 92* | 43% | -15% | 18* | 25%
CN1CCN(C(c2ccc(C(F)(F)F)cc2)c2cc(Cl)c3cccnc3c2O)CC1 (configuration not stated) | 12 | 3.7µM* | -127% | -3 | u
CC(C)[C@@H](CO)NC(=O)c1ccc2c3n(nc2c1)-c1ccc(Cl)cc1CO3 | 46* | 144% | -1% | 34* | 129%
O=C(O)c1ccc(CSc2nnnn2-c2ccc(F)cc2)cc1 | -7 | -11% | 1% | -1 | 13%
O=[N+]([O-])c1cccc(S(=O)(=O)Nc2nc3ccccc3nc2Nc2cccc(S(=O)(=O)N3CCCCC3)c2)c1 | 24 | 5.2µM* | 15% | 1 | 15µM*
CCc1ccc2nc(N3C(=O)C(O)=C(C(=O)c4ccco4)C3c3cccs3)sc2c1 (configuration not stated) | 59* | 0% | 13% | 29* | 77%
CCOc1ccc(N2Cc3ncccc3C2=O)cc1 | 137* | 143% | -6% | 47* | 90%
SMILES | Shiga inhibitor | Pf growth 96h | NS1 inh | Cycloheximide cs | Pf growth 48h
COc1ccc(Cn2c3ccc(OC)cc3c3nc4ccccc4nc32)cc1 | -15 | -2% | 5% | -1 | 6%
CCOc1ccc(C(=O)NCC(=O)Nc2ccc(N3CCOCC3)cc2)cc1OCC | 124* | 137% | 22% | 21* | i
Cn1c(CCN2CCCCC2)nc2cc(NC(=O)COc3ccc(Cl)cc3)ccc21 | 3 | u | 0% | -5 | u
CCn1c(-c2ccccc2)csc1=Nc1ccc(S(=O)(=O)O)cc1 | -7 | 58% | 0% | -3 | 93%
Cc1ccccc1CS(=O)(=O)Cc1ccc(C(=O)NCc2cccnc2)o1 | -6 | u | 4% | -2 | 22%
Cc1ccc(C)c(NC(=O)C(Sc2ncnc3ccccc23)c2ccccc2)c1 (configuration not stated) | -3 | 42% | 8% | 5 | -3%
C=CCc1cc(C=O)cc(OCC)c1O | 2 | 25% | -2% | 0 | 20%
O=C(Nc1ccc(Cl)cc1)C1CCCN1C(=O)NCc1ccccc1 (configuration not stated) | -4 | 5% | -9% | -4 | 10%
CCc1ccc(NC(=O)CN(C(=O)N2CCN(CC)CC2)S(=O)(=O)c2ccc(C)cc2)cc1 | x | 5% | x | x | 10%
